Laboratory results reported in PubChem BioAssay (NCATS).
Values without a mark were called inactive. Records with an inconclusive call do not appear. Where a call stands in place of a potency, no number is given. The source made the active and inactive calls. Unless noted, calls follow the shape of the dose curve; as a rule, active = well fitted curve in the direction sought with a large enough effect; inconclusive = small, poorly fitted or top-dose-only effect, or another doubt; inactive = no such curve, though single readings can be large; an effect the other way counts as inactive or inconclusive.

Tests used:
[1] = biological target: Hexokinase-4 (Homo sapiens) + Glucokinase regulatory protein (Homo sapiens) (UniProt P35557+Q14397); assay: qHTS assay for inhibitors of recombinant human GCK-GKRP interaction: HTRF assay (AID 743207)
How it was run: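 5 nM GST-GCK + 5 nM FLAG-GKRP + 2 uM S6P, pH 7.1 buffer (25 mM Hepes, 2 mM MgCl2, 25 mM KCl, 1 mM DTT, Tween/BSA); pin-transferred cpd; anti-FLAG XL665/anti-GST K; 60 min RT; HTRF.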

[2] = qHTS Assay for Identifying Gametocytocidal Compounds (AID 743244); also: potency is read from the fitted curve at half-maximal effect;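 as to max response: actives lower the fluorescent signal which means gametocytes are killed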; conditions: P. falciparum 3D7 stage III-V gametocytes, alamarBlue, 72 h; max response: stronger effect = lower value
How it was run: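 Stage III–V gametocytes of P. falciparum 3D7 were seeded at 20,000 cells/well onto pre-dispensed compounds. After 72 h, 37 °C, 5% CO2, alamarBlue was added for another 24 h.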

[3] = qHTS assay for measurement of the activity of small molecule inhibitors on Zika virus induced Caspase-3 activity in human iPSC derived neural progenitor cells (hNPCs) (AID 1224857); also: nearly all actives have a fitted effect of over 65% in size
How it was run: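 Values are percent inhibition of virus-induced caspase-3/7 signal, scaled between uninfected cells and ZIKV-infected cells. Infection used 2 FFU/cell for 6 h after 1 h compound exposure.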

[4] = qHTS assay for measurement of the activity of small molecule inhibitors on Zika virus induced Caspase-3 activity in human astrocytoma cells (AID 1224859)
How it was run: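 Compound added 1 h pre-infection; ZIKV 2 FFU/cell on SNB-19 cells, 6 h, 37 C/5% CO2. Caspase-Glo 3/7 luminescence; values as % inhibition of ZIKV-induced caspase activity.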

[5] = Natriuretic polypeptide receptor (hNpr1) antagonism - Pilot counterscreen GloSensor control cell line (AID 1347045; calls by dose curve; also: potency is read from the fitted curve at half-maximal effect)
How it was run: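 HEK293 cells carrying the GloSensor cGMP sensor (GIP/pGS-40F) were loaded with 2% GloSensor reagent for 2 h, exposed to compounds for 30 min, and then stimulated with 50 uM sodium nitroprusside for 20 min at room temperature.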

[6] = biological target: Atrial natriuretic peptide receptor 1 (Homo sapiens) (UniProt P16066); assay: Natriuretic polypeptide receptor (hNpr1) antagonism - Pilot screen (AID 1347049; calls by dose curve;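 also: agonist-evoked cGMP luminescence read 20 min after hNppA addition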; also: potency is read from the fitted curve at half-maximal effect)
How it was run: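 HEK293 cells expressing hNpr1 and GloSensor cGMP luciferase, 1500/well, loaded with 2% GloSensor reagent 2 h, compound 30 min at room temperature; luminescence read before and 20 min after 0.1 nM hNppA stimulation.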

[7] = biological target: Atrial natriuretic peptide receptor 2 (Homo sapiens) (UniProt P20594); assay: Natriuretic polypeptide receptor (hNpr2) antagonism - Pilot subtype selectivity assay (AID 1347050; calls by dose curve; also: potency is read from the fitted curve at half-maximal effect)
How it was run: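 HEK293 cells expressing hNpr2 and a GloSensor cGMP luciferase sensor, 1500/well, preloaded 2 h with 2% GloSensor reagent, compound 30 min, then 1 nM hNppC for 20 min. Antagonism from luminescence after versus baseline pre-read; LOPAC in 1:5 titrations.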

[8] = NS1 protein of Zika virus - qHTS assay to identify small molecule inhibitors in human HEK 293 cells (AID 1347053); also: series mostly up to about 46 µM; nearly all actives have a fitted effect of over 55% in size
How it was run: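 Following 20 h seeding, HEK 293 cells took compound, then 1 h later ZIKV MR766 (MOI = 0.5). Incubation ran 24 h at 37 C before TR-FRET detection of NS1; a drop in signal indicates inhibition.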

[9] = qHTS assay to identify small molecule inhibitors of chordoma cells - UCH-2 (AID 1259356); also: series mostly up to about 46 µM
[10] = P-glycoprotein substrates identified in KB-8-5-11 adenocarcinoma cell line, qHTS therapeutic library screen (AID 1346987); also: series mostly up to about 44 µM; nearly all actives have a fitted effect of over 65% in size
How it was run: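 KB-8-5-11: colchicine-selected sub-line of KB-3-1 over-expressing P-gp; assay medium lacked colchicine. 72 h drug exposure at 37 degree C, CellTiter-Glo.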

Chain of Atrial natriuretic peptide receptor 2 (Homo sapiens) (P20594 whole entry, looked up): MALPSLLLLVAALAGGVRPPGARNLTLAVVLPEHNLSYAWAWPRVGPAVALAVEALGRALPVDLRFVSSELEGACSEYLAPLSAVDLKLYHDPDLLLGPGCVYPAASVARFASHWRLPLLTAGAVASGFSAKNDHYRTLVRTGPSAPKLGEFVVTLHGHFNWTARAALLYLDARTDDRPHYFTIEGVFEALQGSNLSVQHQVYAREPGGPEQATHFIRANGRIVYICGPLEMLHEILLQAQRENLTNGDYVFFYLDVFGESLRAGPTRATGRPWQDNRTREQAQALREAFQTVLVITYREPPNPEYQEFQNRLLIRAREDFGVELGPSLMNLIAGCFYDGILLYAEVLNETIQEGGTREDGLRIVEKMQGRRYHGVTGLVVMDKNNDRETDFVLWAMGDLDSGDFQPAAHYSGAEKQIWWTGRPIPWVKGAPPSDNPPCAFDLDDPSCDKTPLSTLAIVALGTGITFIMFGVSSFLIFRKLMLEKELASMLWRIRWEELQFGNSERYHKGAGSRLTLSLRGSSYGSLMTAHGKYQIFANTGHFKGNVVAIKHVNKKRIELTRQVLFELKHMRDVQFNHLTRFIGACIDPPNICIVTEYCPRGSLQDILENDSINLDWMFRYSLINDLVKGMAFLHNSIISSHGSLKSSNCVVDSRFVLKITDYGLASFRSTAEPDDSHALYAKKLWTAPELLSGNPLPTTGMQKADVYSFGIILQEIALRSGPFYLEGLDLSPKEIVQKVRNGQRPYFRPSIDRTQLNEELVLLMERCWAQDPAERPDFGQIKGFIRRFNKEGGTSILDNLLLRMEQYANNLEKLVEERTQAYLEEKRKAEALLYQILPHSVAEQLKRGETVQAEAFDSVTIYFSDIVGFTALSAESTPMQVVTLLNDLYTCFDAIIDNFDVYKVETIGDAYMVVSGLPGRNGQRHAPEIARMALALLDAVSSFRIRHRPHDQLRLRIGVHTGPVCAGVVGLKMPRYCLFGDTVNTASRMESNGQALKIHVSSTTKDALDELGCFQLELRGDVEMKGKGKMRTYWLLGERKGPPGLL
Chain of Atrial natriuretic peptide receptor 1 (Homo sapiens) (P16066 whole entry, looked up): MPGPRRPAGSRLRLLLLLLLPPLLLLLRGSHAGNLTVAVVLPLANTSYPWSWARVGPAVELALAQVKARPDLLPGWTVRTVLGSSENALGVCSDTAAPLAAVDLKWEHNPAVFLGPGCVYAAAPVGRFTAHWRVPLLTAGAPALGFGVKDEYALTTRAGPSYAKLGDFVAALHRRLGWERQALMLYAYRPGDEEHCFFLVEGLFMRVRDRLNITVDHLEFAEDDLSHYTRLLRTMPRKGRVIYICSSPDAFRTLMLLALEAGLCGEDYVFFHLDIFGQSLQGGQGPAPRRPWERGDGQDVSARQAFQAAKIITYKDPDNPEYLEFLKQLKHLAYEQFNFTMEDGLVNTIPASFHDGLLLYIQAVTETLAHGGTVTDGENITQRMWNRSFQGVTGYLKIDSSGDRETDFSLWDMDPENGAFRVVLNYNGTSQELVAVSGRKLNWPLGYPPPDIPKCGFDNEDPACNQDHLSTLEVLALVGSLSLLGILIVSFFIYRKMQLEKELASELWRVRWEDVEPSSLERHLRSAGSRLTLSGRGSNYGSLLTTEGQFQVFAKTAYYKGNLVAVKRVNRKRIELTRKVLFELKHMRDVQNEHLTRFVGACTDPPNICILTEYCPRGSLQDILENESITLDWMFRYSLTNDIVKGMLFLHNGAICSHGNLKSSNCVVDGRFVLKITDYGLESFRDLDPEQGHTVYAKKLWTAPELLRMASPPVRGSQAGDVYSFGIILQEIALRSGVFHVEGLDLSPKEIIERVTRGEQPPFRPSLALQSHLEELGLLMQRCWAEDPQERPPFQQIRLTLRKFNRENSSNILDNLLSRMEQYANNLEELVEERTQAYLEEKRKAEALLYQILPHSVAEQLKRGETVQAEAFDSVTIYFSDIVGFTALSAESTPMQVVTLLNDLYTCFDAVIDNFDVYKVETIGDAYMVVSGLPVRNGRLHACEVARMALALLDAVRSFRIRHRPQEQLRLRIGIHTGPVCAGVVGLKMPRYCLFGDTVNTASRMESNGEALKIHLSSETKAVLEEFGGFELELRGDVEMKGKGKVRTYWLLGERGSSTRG
Chain of Hexokinase-4 (Homo sapiens) + Glucokinase regulatory protein (Homo sapiens) (P35557 whole entry, looked up): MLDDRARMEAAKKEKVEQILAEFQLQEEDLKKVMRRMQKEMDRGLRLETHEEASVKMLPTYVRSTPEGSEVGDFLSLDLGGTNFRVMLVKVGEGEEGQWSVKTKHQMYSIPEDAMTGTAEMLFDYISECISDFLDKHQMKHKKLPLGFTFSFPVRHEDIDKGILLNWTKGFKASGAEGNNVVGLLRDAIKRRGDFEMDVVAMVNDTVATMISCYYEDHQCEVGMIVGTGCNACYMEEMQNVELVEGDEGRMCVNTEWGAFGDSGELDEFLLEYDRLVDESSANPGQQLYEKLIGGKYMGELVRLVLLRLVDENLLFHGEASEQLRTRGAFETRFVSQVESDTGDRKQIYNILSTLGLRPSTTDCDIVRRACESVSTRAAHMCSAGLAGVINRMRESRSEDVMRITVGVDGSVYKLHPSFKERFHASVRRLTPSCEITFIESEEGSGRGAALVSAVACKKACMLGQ
Chain of Hexokinase-4 (Homo sapiens) + Glucokinase regulatory protein (Homo sapiens) (Q14397 whole entry, looked up): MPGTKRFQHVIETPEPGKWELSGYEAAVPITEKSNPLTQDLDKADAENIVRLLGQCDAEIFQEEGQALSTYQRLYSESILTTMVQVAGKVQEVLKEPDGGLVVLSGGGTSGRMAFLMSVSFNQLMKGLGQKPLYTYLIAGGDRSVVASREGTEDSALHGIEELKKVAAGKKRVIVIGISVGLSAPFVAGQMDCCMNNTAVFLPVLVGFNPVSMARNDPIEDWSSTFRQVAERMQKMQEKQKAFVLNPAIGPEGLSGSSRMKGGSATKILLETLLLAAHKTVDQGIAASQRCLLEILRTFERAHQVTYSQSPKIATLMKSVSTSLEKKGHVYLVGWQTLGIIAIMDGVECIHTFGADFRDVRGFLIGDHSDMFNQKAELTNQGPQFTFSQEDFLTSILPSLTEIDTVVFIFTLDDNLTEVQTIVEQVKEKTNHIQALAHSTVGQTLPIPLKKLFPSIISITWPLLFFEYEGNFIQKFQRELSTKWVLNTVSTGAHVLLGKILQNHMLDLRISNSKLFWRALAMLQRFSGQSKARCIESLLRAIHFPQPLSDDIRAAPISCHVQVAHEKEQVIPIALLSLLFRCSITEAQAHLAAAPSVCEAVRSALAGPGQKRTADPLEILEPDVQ

| SMILES | outcome [1] | max response [2] | Potency [3] | outcome [4] | Potency [5] | Potency [6] | Potency [7] | outcome [8] | Potency [2] | Potency [9] | Potency [10] |
| --- | --- | --- | --- | --- | --- | --- | --- | --- | --- | --- | --- |
| NC(=O)c1cc(N2CC2)c([N+](=O)[O-])cc1[N+](=O)[O-] | inactive | 5.78% | inactive | inactive | inactive | inactive | inactive | inactive | – | – | – |
| NC(CCCCCP(=O)(O)O)C(=O)O (stereo not drawn) | – | -2.34% | inactive | inactive | inactive | inactive | inactive | inactive | – | – | – |
| NC(Cc1cc(O)c(O)cc1O)C(=O)O (stereo not drawn) | – | 2.05% | inactive | inactive | inactive | inactive | inactive | inactive | – | – | – |
| CN1CCc2cccc(Cl)c2CC1 | inactive | 33.5% | inactive | inactive | inactive | inactive | inactive | inactive | – | – | – |
| CCS(=O)(=O)Nc1cccc(C(=C2CCCCC2)c2cnc[nH]2)c1 | inactive | – | inactive | inactive | inactive | – | inactive | inactive | – | – | – |
| CCCN1CCc2cccc3c2[C@H]1Cc1ccc(O)c(O)c1-3 | inactive | – | inactive | inactive | inactive | inactive | inactive | – | – | – | – |
| CN1C2CCC1CC(OC(c1ccccc1)c1ccccc1N)C2 (stereo not drawn) | inactive | 17.7% | inactive | inactive | inactive | inactive | – | inactive | – | – | – |
| CCn1cnc2c(Nc3cccc(Cl)c3)nc(N[C@@H]3CCCC[C@@H]3N)nc21 | inactive | – | inactive | inactive | inactive | inactive | – | – | – | – | – |
| C[C@@H]1O[C@@H](O[C@H]2C[C@@H](O)[C@]3(CO)[C@@H]4C(CC[C@]3(O)C2)[C@@]2(O)CC[C@H]([C@@H]3COC(=O)C3)[C@@]2(C)C[C@H]4O)[C@H](O)[C@H](O)[C@H]1O (stereo partly drawn) | inactive | – | inactive | inactive | inactive | inactive | inactive | – | – | – | – |
| Cc1c2ccncc2c(C)c2c1[nH]c1ccccc12 | inactive | – | inactive | inactive | inactive | 10.7 µM (active) | 5.21 µM (active) | – | 1.78 µM (active) | – | – |
| O=[N+]([O-])c1cc(O)c(O)c([N+](=O)[O-])c1 | – | -6.67% | inactive | inactive | inactive | inactive | inactive | inactive | – | – | – |
| O=[N+]([O-])/C=C/c1ccc2c(c1)OCO2 | inactive | – | inactive | inactive | 1.47 µM (active) | 2.39 µM (active) | 1.47 µM (active) | – | 1.58 µM (active) | – | – |
| C[C@H](Cc1ccc2c(c1)OC(C(=O)O)(C(=O)O)O2)NC[C@H](O)c1cccc(Cl)c1 | – | 13.1% | inactive | inactive | inactive | inactive | inactive | inactive | – | – | – |
| CC(N)[C@H](O)c1ccc(O)c(O)c1 (stereo partly drawn) | – | 7.97% | inactive | inactive | inactive | inactive | inactive | inactive | – | – | – |
| CC12NC(Cc3ccccc31)c1ccccc12 (stereo not drawn) | – | 3.88% | inactive | inactive | inactive | inactive | inactive | inactive | – | – | – |
| N=C(N)c1ccc(CS(=O)(=O)F)cc1 | inactive | 2.02% | inactive | inactive | inactive | inactive | inactive | inactive | – | – | – |
| C[N+]1(C)CCOC(O)(c2ccc(-c3ccc(C4(O)C[N+](C)(C)CCO4)cc3)cc2)C1 (stereo not drawn) | inactive | 5.92% | inactive | inactive | inactive | inactive | inactive | inactive | – | – | – |
| c1ccc2c(c1)[I+]c1ccccc1-2 | – | – | inactive | inactive | 4.14 µM (active) | 3.01 µM (active) | 0.927 µM (active) | – | 0.166 µM (active) | – | – |
| NC(=O)CI | – | 8.04% | inactive | inactive | inactive | inactive | inactive | inactive | – | – | – |
| NC(N)=NOCC[C@H](N)C(=O)O | – | -9% | inactive | inactive | inactive | inactive | inactive | – | – | – | – |
| NCC(CP(=O)(O)O)c1ccc(Cl)cc1 (stereo not drawn) | inactive | 18.6% | inactive | inactive | inactive | inactive | inactive | inactive | – | – | – |
| OCc1cnc[nH]1 | inactive | 26.7% | inactive | inactive | inactive | inactive | inactive | inactive | – | – | – |
| C[C@]12Cc3cn4c(nc3C=C1CCC1C2CC[C@@]2(C)[C@H]1CC[C@@]2(O)C#N)nc1ccccc14 (stereo partly drawn) | – | – | inactive | inactive | – | – | – | inactive | – | – | – |
| C[C@H](N)Cc1cccc(C(F)(F)F)c1 | inactive | – | inactive | inactive | – | inactive | – | inactive | – | – | – |
| C#CCN[C@H](C)Cc1ccccc1 | inactive | 19.2% | inactive | inactive | inactive | – | inactive | inactive | – | – | – |
| Oc1ccc2c3c1O[C@H]1c4oc5ccccc5c4C[C@@]4(O)C(C2)N(CC2CC2)CCC314 (stereo partly drawn) | – | – | inactive | inactive | – | inactive | inactive | – | – | – | – |
| CCCCCCCCCCCCCC(=O)O[C@@H]1[C@@H](C)[C@@]2(O)[C@@H](C=C(CO)C[C@@]3(O)C(=O)C(C)=C[C@@H]23)C2C(C)(C)[C@@]21OC(C)=O (stereo partly drawn) | inactive | -2.77% | inactive | inactive | inactive | – | 0.0066 µM (active) | – | – | – | – |
| O=P(O)(O)C(Cl)(Cl)P(=O)(O)O | – | – | inactive | – | – | – | – | – | – | inactive | inactive |
| Ic1ccccc1CNC1C2CCN(CC2)C1C(c1ccccc1)c1ccccc1 (stereo not drawn) | inactive | – | inactive | inactive | 13.1 µM (active) | – | – | – | 1.78 µM (active) | – | – |
| COC(=O)N1CCN(C(=O)Cc2ccc(Cl)c(Cl)c2)C(CN2CCCC2)C1 (stereo not drawn) | inactive | 14.6% | inactive | inactive | – | inactive | inactive | inactive | – | – | – |
